From PubChem BioAssay (EPA / NIEHS)
Values joined by “and” are separate entries in the source; they are usually repeats but may differ in a detail not shown here. Equal values may be shown once. Active and inactive are the calls of the source. Rule for the calls: active = hit-call score of the fitted dose curve at least 0.9, where 1 is the maximum; inactive = score below 0.9.

read-out: Thrombomodulin, THBD (gene 7056); test: BSK_3C_Thrombomodulin: BioMAP Diversity Plus: 3C Assay for Thrombomodulin Biomarker Activity (AID 2283029); conditions: primary human endothelial cells (HUVEC); actives raise or lower the signal
Experimental: BSK_3C is a cell-based, multiplexed-readout assay that uses umbilical vein endothelium, a human vascular primary cell, with measurements taken at 24 hours after chemical dosing in a 96-well plate.BSK_3C_Thrombomodulin is an assay component measured in the BSK_3C assay. It measures Thrombomodulin antibody related to regulation of gene expression using ELISA technology.Data from the assay component BSK_3C_Thrombomodulin was analyzed into 1 assay endpoint. This assay endpoint, BSK_3C_Thrombomodulin, was analyzed with bidirectional fitting relative to DMSO as the negative control and baseline of activity. Using a type of binding reporter, gain or loss-of-signal activity can be used to understand changes in the signaling as they relate to the gene THBD. Furthermore, this assay endpoint can be referred to as a primary readout, because this assay has produced multiple assay endpoints where this one serves a signaling function. To generalize the intended target to other relatable targets, this assay endpoint is annotated to the gpcr intended target family, where the subfamily is rhodopsin-like receptor.
The levels of cell surface (or secreted, indicated by the prefix "s") biomarker endpoints were measured by ELISA. Overt cytotoxicity to cells in confluent adherent cultures (all systems other than the BT system) was assessed by measuring total protein levels using sulforhodamine B (SRB) staining in parallel cultures at the time of biomarker measurements, indicated as SRB endpoints. For proliferation assays for adherent cell types, individual cell types are cultured at sub-confluence and relative cell numbers quantified by SRB staining at time points optimized for each system (48 h: 3C and CASM3C systems; 72 h: BT and HDF3CGF systems; 96 h: SAg system). SRB was performed by staining cells with 0.1% SRB after fixation with 10% TCA and reading wells at 560 nm.Viability and proliferation of PBMC (T cells) was quantified by Alamar Blue reduction for the SAg and BT systems. For PBMC viability (referred to as PBMC Cytotoxicity within the assay endpoint names), cells were plated (75,000/well in a 96-well plate) and then chemical samples added for 1 h before addition of activators, SEB and TSST-1 (20 ng/mL final concentration each). Cells were incubated for 90 h. Then, Alamar Blue (20 uL/well) (Invitrogen, Cat DAL1100) was added for 6 h, and the plates were read with a fluorescence microplate reader at 546/580 nm (excitation/emission). For PBMC proliferation, cells were plated and activated as above but incubated for only 16 h prior to addition of Alamar Blue. Plates were read after 6 h.

outcome, inactive:
O=C(Cl)c1cc(C(=O)Cl)cc(C(=O)Cl)c1
CO[Si](OC)(OC)c1ccccc1
c1ccc(-c2ccccn2)nc1
COCc1c(C(C)C)nc(C(C)C)c(/C=C/[C@@H](O)C[C@@H](O)CC(=O)O)c1-c1ccc(F)cc1
CN1C(=O)N(C)C(O)C1O (stereo unspecified)
CCO[Si](C)(OCC)OCC
N#[N+]c1ccc2c(S(=O)(=O)[O-])cccc2c1O
COc1ccc2nc(N)sc2c1
C=CC(=O)OCC(Br)CBr (stereo unspecified)
CCCCNc1ccc(NCCCC)c2c1C(=O)c1ccccc1C2=O
CCO[Si](CCCN=C=O)(OCC)OCC
c1ccc2c(c1)ccc1ncccc12
C/C=C\C/C=C/CCCCCCCCOC(C)=O
c1ccc2c(c1)ccc1cc3c(ccc4ccccc43)cc12
CCOc1nc(F)cc2nc(S(=O)(=O)Nc3c(Cl)cccc3C(=O)OC)nn12
CCCCC/C=C\C/C=C\CCCCCCCC(=O)OC
S=C(NC1CCCCC1)NC1CCCCC1
O=C1CCCN1CCO
O=Nc1ccc(O)cc1
C=CC=CC=CCCCCC
C=CCOCC(O)CCl (stereo unspecified)
Nc1ccc(N)c(Cl)c1
O=c1c2ccccc2oc2ccccc12
CCCCC(CC)COCC1CO1 (stereo unspecified)
CCCCC(CC)COC(=O)c1ccccc1O (stereo unspecified)
CC1OC1C1CCC2(C)OC2C1 (stereo unspecified)
C=C[Si](OC(C)=O)(OC(C)=O)OC(C)=O
O=C(c1ccc(O)cc1)c1ccc(O)cc1O
CCCCCCCCc1ccc(Nc2ccc(CCCCCCCC)cc2)cc1
CC(C)C(=O)C(C)C

AC50, active:
CCOC(=O)c1ccccc1C(=C1C=C(Br)C(=O)C(Br)=C1)c1cc(Br)c(O)c(Br)c1 18.5 µM and 19.2 µM
C=CCOc1c(Br)cc(Br)cc1Br 3.97 µM
CCCCCCCCCCCCCCCC[N+](C)(C)CC 2.35 µM
C#CC1(O)CC[C@H]2[C@@H]3CCC4=CCCC[C@@H]4[C@H]3CC[C@@]21C (stereo partly specified) 12 µM
O=C(Nc1ccccc1SSc1ccccc1NC(=O)c1ccccc1)c1ccccc1 5.7 µM
CC(C)(c1cc(Br)c(OCCO)c(Br)c1)c1cc(Br)c(OCCO)c(Br)c1 28.6 µM
